# From PubChem BioAssay AID624167 (Sanford-Burnham Center for Chemical Genomics, 2012)
# Assay: inhibition of PEG-3 promoter-driven reporter – cell-based, HeLa, luciferase, CREF/GAPDH counter-screen panel, dose response (AID 624167)
# Conditions: CREF/GAPDH counter-screens; run 1, dose range 1, at 100 µM (top of the series)
row,SMILES,inhibition
1,O=C1C=CC(=O)N1c1ccc(-c2nc3ccccc3o2)cc1,100%
2,O=C(NNC(=O)c1cccnc1SCc1cccc([N+](=O)[O-])c1)c1ccccn1,6.38%
3,O=C(N/N=C/c1c(O)ccc2ccccc12)c1ccc(CO)nc1,-8.84%
4,O=C(N/N=C/c1sc(N2CCOCC2)nc1-c1ccccc1)c1cccc(S(=O)(=O)N2CCCC2)c1,52%
5,O=C(O)c1ccc(CN2C(=O)c3cccc4c([N+](=O)[O-])ccc(c34)C2=O)cc1,99.1%
6,CC(=O)c1sc2c(c1OC(=O)c1ccc(Cl)cc1Cl)c(=O)n(-c1ccccc1)c(=S)n2-c1ccccc1,85.9%
7,Cc1cc(C)c(C)c(S(=O)(=O)N2CCN(C(=O)c3cc(=O)[nH]c4ccccc34)CC2)c1C,71.8%
8,Cc1ccc(/C=C2\SC(=S)N(CCCC(=O)NNC(=O)c3ccccc3O)C2=O)cc1,76.4%
9,CCc1ccn2cc(-c3ccc4c(c3)OCO4)nc2c1,92.7%
10,CCCCC(=O)NC(c1ccccc1OC)c1ccc2cccnc2c1O (stereo unspecified),37.8%
11,CC(=O)c1ccc(-c2cnc3c(NC=O)cc(-c4ccccc4Oc4ccccc4)cn23)cc1,39.3%
12,O=C(Nc1ccccc1)c1nc[nH]c1C(=O)NCCCCCCNC(=O)c1[nH]cnc1C(=O)Nc1ccccc1,-2.1%
13,COCCCNC(=O)c1ccc(Cn2c(=O)c3ccccc3n(Cc3ccccc3C#N)c2=O)cc1,32.3%
14,CC(=O)NC(c1ccc(Cl)cc1)c1ccc2cccnc2c1O (stereo unspecified),69.3%
15,CC1CC(C)C(=O)C(C(CC2CC(=O)NC(=O)C2)OC(=O)CC(=O)c2ccccc2)C1 (stereo unspecified),88.4%
16,COc1ccc(C(NC(C)=O)c2ccc3cccnc3c2O)c(OC)c1 (stereo unspecified),-5.47%
